Screening results from PubChem BioAssay.
HCMV inh = inhibitors of human cytomegalovirus; HFF cells, HCMV-luciferase reporter, 72 h; active compounds read low; activity change, negative = inhibition, % at 57.5 µM; 4.5% of 410,000 active; in the data active = activity change below about -60%; inconclusive = no clear call, values can overlap the other calls; inactive = above about -39%; note: % is set by controls: 0 for no effect and ±100 for the full control effect
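After 16 h attachment at 37C, HFF cells received test compound and HCMV-luciferase (1 PFU/cell); reporter luminescence read 72 h later, data normalized against buffer-only and known inhibitor Salinomycin.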
Pf growth 96h = P. falciparum growth inhibition at 96 hours; P. falciparum luciferase reporter growth, 96 h; Potency, µM (series often up to 28.7 µM), without a hit: at the highest dose activity change, negative = inhibition, usual class: inhibitors; 6.9% of 320,000 active; AID 504834; note: potency is the fitted concentration of half-maximal effect; % is set by controls: 0 for no effect and ±100 for the full control effect
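Two-generation exposure (96 h) targets delayed-death phenotype. Reporter parasites carrying integrated firefly luciferase, in red cells at 2% hematocrit and 0.05% parasitemia final, kept at 37 C, 5% CO2; luminescence loss indicates inhibition.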
Pf growth 48h = inhibits P. falciparum growth in the first generation, 48 h; P. falciparum luciferase growth in erythrocytes, 48 h; 5.9% of 310,000 active; Potency, µM (highest dose often 28.7 µM), inactives show at the top dose activity change, negative = inhibition, actives largely listed as inhibitors; AID 504832; note: potency is the fitted concentration of half-maximal effect; % is set by controls: 0 for no effect and ±100 for the full control effect
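A one-generation exposure of luciferase-tagged malaria parasites in RPMI 1640/Albumax erythrocyte culture, 37 C and 5% CO2. Inhibition is inferred from decreased luminescence after adding detection reagent.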
Cycloheximide cs = counter-screen for Shiga toxin inhibitors: cycloheximide protein synthesis inhibition; cell reporter, cycloheximide protein synthesis inhibition counterscreen; max response, %; 12% of 300,000 active; AID 2314; in the data active = max response mostly above about 13%, no sharp cut-off; inactive = mostly below about 14%; note: read at 38.3 µM for the half of the compounds with a filed dose; 0% is about no effect
Shiga toxin inh = Shiga toxin inhibition | Vero cells, Shiga toxin protein synthesis inhibition reporter | inhibition, % at 38.7 µM | 9.2% of 290,000 active | AID 2315; in the data active = inhibition mostly above about 28%, no sharp cut-off; inactive = mostly below about 43%; note: 0% is about no effect
* = called active by the depositor; i = inactive; ? = inconclusive; nt = not tested or not shown; [ ] = another dose, or the depositor's remark. Shown are actives, neighbours in structure and some others; about 20% of the full set was active somewhere. Unless noted, calls come from the whole dose curve; as a rule, active = well fitted inhibition curve with a large enough effect; inconclusive = small, poorly fitted or top-dose-only effect, or another doubt; inactive = no such curve, though single readings can be large or run the other way.

SMILES | HCMV inh | Pf growth 96h | Pf growth 48h | Cycloheximide cs | Shiga toxin inh
COc1cc(/C=C2/C(=N)N3OC(C)=CC3=NC2=O)ccc1OC(=O)c1ccco1 | -28 | 13µM* | 29% | 7 | -10
NCC(O)CN1CCN(Cc2ccccc2)CC1 (centres undefined) | 80 | 23% | 11% | -3 | 6
CN(C)c1ccc(NC(=O)CCCCCn2nnc3ccccc3c2=O)cc1 | -2 | ? | -2% | -2 | -7
CCCCCCOc1ccc(CN2CCN(C)CC2)cc1 | -37 | -4% | 75% | 41* | 134*
CCN(CC)C(=O)Cn1ccc(NC(C)=O)nc1=O | 27 | ? | 3% | -3 | 3
COc1cc(C=O)ccc1OCCSc1ccc(C)cc1 | 61 | 68% | 99% | 39* | 46*
CCOc1ncccc1C(=O)Nc1ccc2c(c1)OCO2 | 29 | 12% | 17% | 9 | 9
O=C(CS(=O)c1ccc(F)cc1)Nc1ccccc1Cl (centres undefined) | -77* | 11% | 12% | 5 | 26
CCO[C@H]1OC(C(=O)NCc2nc3ccccc3[nH]2)=C[C@@H](C2CCCCC2)[C@@H]1CCCO | -27 | 9.3µM* | ? | 2 | -10
Cc1c(C2Nc3ccccc3C(=O)N2O)cnn1C (centres undefined) | 36 | 25% | 30% | 17* | -2
Cc1ccc(-n2ncc(C(=O)NCCc3ccccc3)c2C2CCN(C(=O)OC(C)(C)C)CC2)c(C)c1 | 33 | nt | nt | nt | nt
Cc1cc(C(=O)Nc2ccncc2)c2ccccc2n1 | nt | 13µM* | ? | 7 | -9
CN(NC(=O)COc1ccccc1)C1=NS(=O)(=O)c2ccccc21 | 21 | -27% | -10% | 6 | -2
O=C1/C(=C/c2ccccc2)CCC1C1CCCC1 (centres undefined) | -34 | 36% | 42% | 40* | 76*
CCOc1cc(C2/C(=C(/O)c3ccc(OC(C)C)cc3)C(=O)C(=O)N2CCCOC)ccc1O (centres undefined) | 5 | -20% | 150% | 48* | 87*
COc1ccc(OC)c(NC(=O)CCN2CCN(c3ccccc3F)CC2)c1 | -1 | 6% | nt | -2 | -13
CCOC(=O)C1=C(C)NC2=C(C(=O)CC(c3ccc(OC)c(OC)c3)C2)C1c1ccc(C)o1 (centres undefined) | -32 | ? | 1.2µM* | -1 | -17
O=C(COc1ccc(S(=O)(=O)N2CCOCC2)cc1)N1CCN(Cc2ccc3c(c2)OCO3)CC1 | -61* | ? | nt | -2 | -19
COc1ccccc1N1CCN(S(=O)(=O)c2ccccc2)CC1 | 78 | nt | ? | 8 | -1
Cc1ccc(S(=O)(=O)N2C[C@H]3n4c(=O)ccc(=O)n4C[C@H](OC(=O)NCc4ccccc4F)[C@@]3(O)C2)cc1 | -102* | nt | nt | nt | nt
Cc1ccc(Oc2ncccc2NC(=O)CC2(CC(=O)O)CCCC2)c2c1CCC2 | 20 | -1% | ? | 0 | -3
COc1cc2[nH]c(=O)c(C(=O)NCc3ccc(F)cc3)c(O)c2cc1OC | -34 | 3.3µM* | -12% | 1 | 5
Cc1ncsc1CCOC(=O)c1ccc(Cl)cc1 | ? | 29% | 41% | 35* | 69*
Cc1ccc(-c2nn(-c3ccccc3)cc2CNCc2ccccc2)cc1 | -38 | -13% | ? | -4 | -3
CC(C)c1ccc(OCC(=O)Nc2c(C(=O)c3ccc(F)cc3)oc3ccccc23)cc1 | -9 | nt | nt | nt | nt
SMILES | HCMV inh | Pf growth 96h | Pf growth 48h | Cycloheximide cs | Shiga toxin inh
O=C(/C=C/c1ccc(F)cc1)c1ccccc1Br | -82* | ? | 0% | 20* | 35
CC(C)C1(c2ccsc2)NC(=O)NC1=O (centres undefined) | -13 | nt | nt | nt | nt
CCCCCCCCCCCCCCCC(O)C(N)CO (centres undefined) | -98* | -22% | ? | -1 | -3
Cc1cc(C)n(CCC(=O)N/N=C/c2c(O)ccc3ccccc23)n1 | -83* | ? | 6.6µM* | -4 | 3
COc1ccccc1C(=O)NCCC(=O)NCC1CCCO1 (centres undefined) | -12 | 34% | 0% | nt | nt
CC(C)NC(=O)C1(C)CCCN1C(=O)c1ccccc1Br (centres undefined) | 19 | nt | nt | nt | nt
CCOC(=O)C1(Cc2ccccc2)CCN(Cc2cn(CC(=O)OC)c3ccccc23)CC1 | ? | 5.2µM* | ? | -3 | -5
COC(=O)[C@@]1(Cc2ccc(F)cc2)[C@H]2c3cc(C(=O)N4CCCC4)n(Cc4ccc(S(C)(=O)=O)cc4)c3C[C@H]2CN1C(=O)c1ccccc1 | -26 | nt | nt | nt | nt
CCOc1ccccc1OCC(=O)N/N=C(\C)Cc1ccc(OC)cc1 | 41 | ? | -25% | 4 | -4
Cc1oc(-c2ccccc2)nc1C(=O)N1CCN(c2ccc(F)cc2)CC1 | ? | 34% | 405% | -4 | -3
O=C(CSc1nnc(CNC(=O)c2ccco2)o1)Nc1ccc(Cl)cc1 | 0 | 10µM* | 21% | -4 | -6
CCOC(=O)c1nnn2c1nc(Nc1cccc(C(F)(F)F)c1)c1ccccc12 | -74* | ? | ? | -1 | -16
CCc1ccc2oc(C(=O)N3CCN(C)CC3)cc(=O)c2c1 | -13 | ? | 8% | -2 | -12
Cc1cccc(C(=O)N2CCc3cc(CNC(=O)c4ccco4)ccc32)c1 | -38 | nt | nt | nt | nt
O=C(Nc1nc(=O)n(C(=O)c2cccc(C(F)(F)F)c2)s1)c1ccccc1 | -12 | ? | -11% | -1 | -2
Cc1cc2c(c(=O)n1Cc1ccccc1)C1O[C@](c3ccsc3)(Cc3ccccc31)O2 | nt | ? | 1.2µM* | -3 | i
O=C(CN1C(=O)NC(Cc2ccccc2)C1=O)Nc1ccccc1OC(F)F (centres undefined) | 12 | 2% | 6% | nt | nt
COC(=O)c1ccc(C(=O)OC)c(N)c1 | nt | 34% | 39% | 13 | 17
COc1cccc(C(O)c2nc(-c3cc(F)cc(F)c3)cs2)c1 (centres undefined) | -9 | nt | nt | nt | nt
CCN1CCCC1CNC(=O)C1c2cc(OC)c(OC)cc2C(=O)N(C)C1c1cccnc1 (centres undefined) | 28 | ? | 0% | -3 | 1
COCCN=C1NN=C(c2cc(C)n(CC3CCCO3)c2C)CS1 (centres undefined) | 30 | 9.3µM* | ? | -3 | 29
CCCOc1ccc(C2CC(=O)NC2=O)cc1 (centres undefined) | 2 | 43% | 10% | -4 | 24
CCC(=O)Nc1cc(-c2nn3c(C)nnc3s2)ccc1C | 44 | 7% | 18% | 16 | 13
Cc1ccc(C(C(=O)NC2CCCC2)N(Cc2cccnc2)C(=O)c2snc(C(N)=O)c2N)o1 (centres undefined) | -16 | ? | -39% | -1 | 21
CCc1nnc(NC(=O)CSc2nnc(CNC(=O)c3cc(OC)c(OC)c(OC)c3)o2)s1 | -13 | ? | ? | 17 | 96*
SMILES | HCMV inh | Pf growth 96h | Pf growth 48h | Cycloheximide cs | Shiga toxin inh
COc1ccc(OCc2cc(C(=O)NCc3cccc(C)n3)no2)c(Cl)c1 | 62 | 41% | 6% | 61* | 138*
Cc1ccc(NC(=O)C2CCN(S(=O)(=O)c3c(C)noc3C)CC2)c(C)c1 | 7 | nt | nt | nt | nt
O=C(Nc1ccc(F)c(Cl)c1)c1cc(C2CCCN(S(=O)(=O)c3ccccc3)C2)on1 (centres undefined) | -69* | nt | nt | nt | nt
CCOc1ccccc1C=Nc1ccccc1C(=O)Nc1ccccc1 | 42 | 71% | 10% | 16* | 68*
COc1cc(OC)c(NS(=O)(=O)c2ccc3c(c2)NC(=O)CCS3)cc1Cl | -63* | nt | nt | nt | nt
CCN(CC)C(=O)C1CCCN(c2ncnc3c2cnn3-c2cccc(C)c2)C1 (centres undefined) | -37 | ? | nt | 34* | 63*
CCn1c(SCC(=O)c2ccc(O)c(O)c2)nnc1-c1ccc(C)cc1 | -1 | -28% | ? | 0 | -6
